# Reference: publication PMC13083723 (Patterns, 2026)
# Among all 5,400 compounds or so, about 190 (3.5%) showed an effect of 50% or more. Shown is part of a subset that was picked to be rich in strong results.
# Tested on: Vero-E6
# Assay: primary screen, phospholipidosis by LipidTOX staining; higher = more effect of the substance
# Conditions: 10 µM
# Outline: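 Drug-induced phospholipidosis detected with HCS LipidTOX Red reagent in Vero-E6 cells. Compounds tested at 10 μM, with amiodarone (10 μM) as positive control and DMSO (0.1 v/v %) as vehicle.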
row,SMILES,result_ITMP [%]
1,O=C1[N-]C(=O)C(c2ccccc2)(c2ccccc2)N1,-1.89
2,OC(c1cc(C(F)(F)F)nc2c(C(F)(F)F)cccc12)C1CCCCN1 (stereo not drawn),50
3,c1ccc([C@@H]2C[C@H]2NC2CCNCC2)cc1,27.9
4,C[C@H]1[C@H](C)CC[C@]2(C(=O)O)CC[C@]3(C)C(=CC[C@@H]4[C@@]5(C)C[C@@H](O)[C@H](O)[C@@](C)(CO)[C@@H]5CC[C@]43C)[C@H]12,-2.77
5,CN(C)c1ccc2nc3ccc(N(C)C)cc3[s+]c2c1,5.81
6,CN1C[C@@H]2CN(c3ccc(-c4ccccc4)nn3)C[C@@H]2C1,-1.43
7,CN1CCC2=C(C1)C(c1ccccc1)c1ccccc12 (stereo not drawn),6.76
8,O=C(N[C@H]1CN2CCC1CC2)c1ccc(Cl)cc1,-0.98
9,CN(CCOc1ccc(NS(C)(=O)=O)cc1)CCc1ccc(NS(C)(=O)=O)cc1,-1.68
10,COc1ccc(C(=O)/C(Br)=C/C(=O)[O-])cc1,7.96
11,CC[C@H]1[C@@H](O)C2C3CC[C@H]([C@H](C)CCC(=O)O)[C@@]3(C)CCC2[C@@]2(C)CC[C@@H](O)C[C@@H]12 (stereo partly drawn),-3.95
12,O=S(=O)([O-])c1ccc(O)cc1,-0.61
13,Cc1cc(-c2ccc(/N=N/c3ccc4c(S(=O)(=O)[O-])cc(S(=O)(=O)[O-])c(N)c4c3O)c(C)c2)ccc1/N=N/c1ccc2c(S(=O)(=O)[O-])cc(S(=O)(=O)[O-])c(N)c2c1O,10.1
14,O[C@@H]1CCCC[C@H]1N1CCC(c2ccccc2)CC1 (racemic),-4.38
15,Cc1cc(-c2ccccc2)nnc1NCCN1CCOCC1,-1.84
16,O=C(NCC(=O)N1CC[C@H](N[C@H]2CC[C@@](O)(c3ccc(-c4ncccn4)cn3)CC2)C1)c1cccc(C(F)(F)F)c1,-0.29
17,C=C1/C(=C\C=C2/CCC[C@]3(C)[C@@H]([C@H](C)CCCC(C)(C)O)CC[C@@H]23)C[C@@H](O)C[C@@H]1O,-1.95
18,C[C@@]12C(=O)OC(=O)[C@]1(C)[C@H]1CC[C@@H]2O1,7.41
19,CCn1c2ccccc2c2cc(Nc3ccnc(NCCCN4CCOCC4)n3)ccc21,57.6
20,CNC(=O)CN1CCC(Oc2cc3c(Nc4cccc(Cl)c4F)ncnc3cc2OC)CC1,27.2
21,Oc1ccc(OCc2ccccc2)cc1,-11.6

row,SMILES,result_ITMP [%]
1,CCOc1ccc(C(=O)OCCN(CC)CC)cc1,0.82
2,C=C(c1ccccc1OCc1cccc(Cl)c1)n1ccnc1,2.27
3,CC(=O)NNC(=O)N1Cc2ccccc2Oc2ccc(Cl)cc21,-0.36
4,C[C@]12CCC(=O)C=C1C=CC1C2CC[C@@]2(C)C1CC[C@@]2(O)CCC(=O)[O-] (stereo partly drawn),-3.36
5,CC1(C)[C@H]2CC[C@@]1(C)[C@H](O)[C@@H]2O,-3.19
6,CN1CCN(CCOc2cc(OC3CCOCC3)c3c(Nc4c(Cl)ccc5c4OCO5)ncnc3c2)CC1,58.5
7,c1ccc(Cn2c(N3CCNCC3)nc3ccccc32)cc1,51.9
8,CN1CCN(c2nc3ccccc3nc2Cl)CC1,5.5
9,COc1ccccc1N1CCN(CCCCNC(=O)c2ccc3ccccc3c2)CC1,34.4
10,CN[C@@H]1[C@H](OC2[C@H](O[C@H]3[C@H](O)[C@@H](O)[C@H](NC(=N)N)[C@@H](O)[C@@H]3NC(=N)N)O[C@@H](C)[C@]2(O)C=O)O[C@@H](CO)[C@H](O)[C@H]1O (stereo partly drawn),-1.71
11,OCCNC1CCCc2c1[nH]c1ccc(-c3ccccc3)cc21 (stereo not drawn),89.4
12,O=C([O-])[C@H](O)[C@@H](O)[C@H](O)[C@H](O)C(O)CO (stereo partly drawn),-2.51
13,CN1CCN(CCCN2c3ccccc3Sc3ccc(C(F)(F)F)cc32)CC1,81.3
14,CCc1cccc(CC)c1NC(=O)c1nn(C)c2c1CCc1cnc(Nc3ccc(C(=O)NC4CCN(C)CC4)cc3OC(F)(F)F)nc1-2,7.96
15,CCn1c(=O)[nH]c2ccccc21,-2.45
16,O=P([O-])(O)C(Cl)(Cl)P(=O)([O-])O,-2.27
17,CCCCCCCCCC(=O)O[C@H]1CC[C@H]2[C@@H]3CCC4=CC(=O)CC[C@@H]4[C@H]3CC[C@]12C,-0.22
18,CC(C)(C)c1ccc(C(O)CCCN2CCC(C(O)(c3ccccc3)c3ccccc3)CC2)cc1 (stereo not drawn),-4.73
19,O=C([O-])C1[O][Sb]2[O]C(=O)C([O]2)C(C(=O)[O-])[O][Sb]2[O]C(=O)C1[O]2 (stereo not drawn),-8.7
20,CN(C)C/C=C/C(=O)Nc1cc2c(Nc3ccc(F)c(Cl)c3)ncnc2cc1O[C@H]1CCOC1,108
21,CC(C)Oc1ccc(-c2nc(-c3cccc4c3CC[C@@H]4NCCO)no2)cc1C#N,39.4

row,SMILES,result_ITMP [%]
1,CN[C@H]1CC[C@@H](c2ccc(Cl)c(Cl)c2)c2ccccc21,56.1
2,O=C(CCc1ccncc1)NNC(=O)N1Cc2ccccc2Oc2ccc(Cl)cc21,-1.3
3,C[C@@H](O[C@H]1OCCN(Cc2nn(P(=O)(O)O)c(=O)[nH]2)[C@H]1c1ccc(F)cc1)c1cc(C(F)(F)F)cc(C(F)(F)F)c1,6.28
4,O=C(NCCN1CCC2(CC1)C(=O)NCN2c1cccc(F)c1)c1ccc(F)c(F)c1,60.1
5,CCn1cc(C(=O)[O-])c(=O)c2cc3c(cc21)OCO3,-4.34
6,C=CCn1c(=O)c2cnc(Nc3ccc(N4CCN(C)CC4)cc3)nc2n1-c1cccc(C(C)(C)O)n1,32.4
7,COc1cc(/C=C/C(=O)[O-])ccc1O,-1.05
8,CNCCCC12CCC(c3ccccc31)c1ccccc12,107
9,CC[C@H]1[C@@H](O)[C@@H]2[C@H](CC[C@]3(C)[C@@H]([C@H](C)CCOS(=O)(=O)[O-])CC[C@@H]23)[C@@]2(C)CC[C@@H](O)C[C@@H]12,-1.93
10,CN1CCN(c2ccc(-c3cccc(CN4CCOCC4)c3)cc2NC(=O)c2c[nH]c(=O)cc2C(F)(F)F)CC1,-0.45
11,COc1ccc2c(c1)c(C1=C(c3c[nH]c4ccccc34)C(=O)NC1=O)cn2CCCN(C)C,120
12,CNCCC=C1c2ccccc2C=Cc2ccccc21,42.4
13,O=S(=O)([O-])CC(S)CS (stereo not drawn),-3.17
14,CC(C)[C@H]1c2ccc(F)cc2CC[C@@]1(CCN(C)CCCc1nc2ccccc2[nH]1)OC(=O)C1CC1,68.1
15,Fc1cc(-c2cccc3ncc(-c4cnn(C5CCNCC5)c4)nc23)cc(F)c1CN1CCOCC1,73.3
16,O=C(O)c1ccccc1-c1ccc(C(F)(F)F)cc1,-4.47
17,CC(COc1ccccc1Cc1ccccc1)N1CCCCC1 (stereo not drawn),72
18,O[C@H]1[C@H]2[C@H](O)CCCN2C[C@H]1O,0.57
19,CN1CCN2c3ccccc3Cc3ccccc3C2C1 (stereo not drawn),15.9
20,O=C([O-])C(O)Cc1ccc(O)c(O)c1 (stereo not drawn),1.45
21,CCCC(=O)[O-],-6.95

row,SMILES,result_ITMP [%]
1,C=CCCCCCCCCC(=O)[O-],1.9
2,CN(C(=O)Cc1ccc(Cl)c(Cl)c1)[C@H](CN1CCCC1)c1ccccc1,53.5
3,COc1ccccc1C1(O)CCN(CCCn2c3ccccc3c3ccccc32)CC1,52.4
4,O=C1[C@@H]2[C@H]3CC[C@H](C3)[C@@H]2C(=O)N1CCCCN1CCN(c2ncccn2)CC1,-0.39
5,NC(Cc1c[nH]c2ccc(O)cc12)C(=O)O (stereo not drawn),-1.81
6,COc1cc(CCc2cc(NC(=O)c3ccc(N4C[C@@H](C)N[C@@H](C)C4)cc3)n[nH]2)cc(OC)c1,30.8
7,CN1C2CC(O)[C@H]1C[C@@H](OC(=O)[C@H](CO)c1ccccc1)C2 (mixture of isomers),-3.11
8,CC1(C)S[C@@H]2[C@H](NC(=O)C(C(=O)[O-])c3ccsc3)C(=O)N2[C@H]1C(=O)[O-] (stereo partly drawn),-2.7
9,CC(C(=O)O)c1ccc(C(=O)c2cccs2)cc1 (stereo not drawn),-0.4
10,N=C(N)Nc1nc(CSCCN/C=N/S(=O)(=O)c2ccc(Br)cc2)cs1,0.59
11,CCCCCCCCCCC(=O)O[C@H]1CC[C@H]2[C@@H]3CCC4=CC(=O)CC[C@]4(C)[C@H]3CC[C@]12C,0.88
12,CN1CCN(C2=Cc3ccccc3Oc3ccc(Cl)cc32)CC1,61.3
13,CCN1/C(=C/C(C)=O)Sc2ccc(OC)cc21,-4.89
14,COc1cc(N2CCOCC2)ccc1Nc1ncc(Cl)c(Nc2ccccc2NS(C)(=O)=O)n1,51.4
15,CCN1C(=O)CN=C2NC=C(c3ccc(-c4nnc[nH]4)nc3C)N=C21,-2.57
16,CNCC/C=C/c1cccnc1,-4.64
17,CC[C@H](CC[C@@H](C)[C@H]1CC[C@H]2[C@@H]3CC=C4C[C@@H](O)CC[C@]4(C)[C@H]3CC[C@]12C)C(C)C,1.55
18,CCC1=C[C@@H]2C[N@@]3CCc4c([nH]c5ccccc45)[C@@](C(=O)OC)(C2)[C@@H]13,6.61
